Only some compounds are listed: those with a hit (about 19% of all), similar ones and a draw of the others.
Shiga toxin inh – blocks Shiga toxin action in Vero cells. Vero cells, Shiga toxin protein synthesis inhibition reporter. 290,000 compounds, 9.2% hits. AID 2315. inhibition, % at 38.7 µM; in the data active means inhibition mostly above about 28%, no sharp cut-off; inactive means mostly below about 43%; further: 0% is about no effect
Pf growth 48h – inhibits P. falciparum growth in the first generation, 48 h; Potency, µM (doses to about 28.7 µM), for inactives: top-dose activity change, negative = inhibition, usual class: inhibitors; 310,000 compounds, 5.9% hits; AID 504832; P. falciparum luciferase growth in erythrocytes, 48 h; further: potency means the concentration at half of the fitted maximal effect; on the % scale 0 is the no-effect control and ±100 the full control effect
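In quantitative HTS format, infected erythrocytes bearing luciferase-reporter parasites were treated for a single generation at 37 C. Luminescence after adding detection reagent served as the growth measure.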
AMA1 RON2 block – AMA1-RON2 (P. falciparum) interaction inhibition; AlphaScreen AMA1-biotinylated RON2 peptide binding; Potency, µM (highest dose often 58.2 µM), for the others: at the top dose activity change, negative = inhibition, actives largely listed as inhibitors; 360,000 compounds, 0.2% hits; AID 720542;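 further: potency means the concentration at half of the fitted maximal effect; 0% = vehicle wells and -100% = peptide control; nearly all actives have a fitted effect of over 45% in size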
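AMA1 (3D7) with his tag at 25 nM final met compounds first, then biotinylated RON2 peptide at 25 nM; detection used donor plus acceptor beads, 10 µg/mL apiece, read by AlphaScreen after 30 min at room temperature.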
CHX counter – affects cycloheximide protein synthesis inhibition readout, counter-screen | cell reporter, cycloheximide protein synthesis inhibition counterscreen | max response, % | 300,000 compounds, 12% hits | AID 2314; in the data active means max response mostly above about 13%, no sharp cut-off; inactive means mostly below about 14%; further: read at 38.3 µM for the half of the compounds with a filed dose; 0% is about no effect
SARS PLpro yeast – inhibitors of SARS-CoV papain-like protease in yeast; S. cerevisiae expressing SARS-CoV PLpro, growth rescue; Potency, µM (series often up to 32.9 µM), without a hit: top-dose activity, positive = growth rescue, hits mostly activators; 330,000 compounds, 0.19% hits; calls by dose curve; further: potency means the concentration at half of the fitted maximal effect; 0% is about no effect; nearly all actives have a fitted effect of over 55% in size
Pf growth 96h – P. falciparum growth inhibition at 96 hours; P. falciparum luciferase reporter growth, 96 h; Potency, µM (highest dose often 28.7 µM), inactives show top-dose activity change, negative = inhibition, actives largely listed as inhibitors; 320,000 compounds, 6.9% hits; further: potency means the concentration at half of the fitted maximal effect; on the % scale 0 is the no-effect control and ±100 the full control effect
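Two parasite generations (96 h, 37 C, 5% CO2) of compound exposure in infected erythrocytes (0.05% parasitemia, 2% hematocrit). Luciferase-reporter P. falciparum; decreased luminescence indicates inhibited growth, aimed at apicoplast-acting delayed death.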
Active calls of the source: *; i = inactive; ? = inconclusive; . = no result given; [ ] = remark or other dose. Unless noted, the call rests on the fitted dose curve; in most records, active means well fitted curve in the direction sought with a large enough effect; inconclusive means small, poorly fitted or top-dose-only effect, or another doubt; inactive means no such curve, though single readings can be large; an effect the other way counts as inactive or inconclusive.

SMILES	Shiga toxin inh	Pf growth 48h	AMA1 RON2 block	CHX counter	SARS PLpro yeast	Pf growth 96h
CN(CC(=O)Nc1cccc(F)c1)CC(=O)Nc1cccc(S(=O)(=O)N2CCCCCC2)c1	35.3	?	29.7%	-3.9	-0.9%	-0.1%
Cc1ccc(C)c(N2C(=O)C3C4C=CC(CC4)C3C2=O)c1 (stereo not drawn)	.	?	-8.1%	-2.3	1.7%	-12.1%
O=C(COC(=O)c1ccc([N+](=O)[O-])s1)Nc1ccc(F)cc1	.	12.6%	-3.6%	.	-4.6%[6.58 µM]	-22.4%
CCCN(Cc1nnc(-c2ccccc2Cl)o1)C(=O)c1cc([N+](=O)[O-])cc([N+](=O)[O-])c1	-10.4	?	-11.9%	-1.7	-0.7%	?
CSCCC(C(=O)Nc1c(C)cccc1C)N1CCN(c2ccc(F)cc2)CC1 (stereo not drawn)	.	.	-23.0%	.	.	.
CN(C)S(=O)(=O)c1ccc(Cl)c(NC(=O)COC(=O)CN2C(=O)C3CCCCC3C2=O)c1 (stereo not drawn)	-8.6	3.0%	10.0%	-1.7	1.5%	15.8%
Cc1ccn2cc(CNS(=O)(=O)c3cccs3)nc2c1	46.0*	79.4%	5.5%	22.7*	3.5%	36.6%
Cc1nc(SCC(=O)Nc2ccccc2Cl)c2c(C)c(C)sc2n1	.	5.22µM*	122.1%	.	-3.4%	?
Cc1ccccc1NC(=O)c1ccc2c(c1)OCCO2	136.9*	97.4%	1.8%	18.1*	-2.2%	-16.9%
Cn1c(N)c(C(=O)COC(=O)COc2ccc3ccccc3c2)c(=O)n(C)c1=O	4.0	-15.6%	-9.4%	11.3	-3.0%	-1.6%
CCOC(=O)c1cn[nH]c1NC(=S)Nc1ccc(Cl)cc1	57.9*	213.9%	88.9%	57.7*	-2.5%	-38.8%
O=C(O)CCCNC(=O)Nc1ccccc1	-13.9	11.3%	5.3%	-5.4	2.9%	-3.7%
CN(CC(=O)Nc1ccc(Cl)cc1)C(=O)CN1C(=O)C2CCCCC2C1=O (stereo not drawn)	.	.	5.6%	.	.	.
N#Cc1ccccc1OCC(=O)NCCNC(=O)COc1ccccc1C#N	.	?	11.5%	.	-4.6%	?
Cc1cc(C)cc(N(C(=O)c2sc(C)nc2C)C(C(=O)NC(C)(C)C)c2ccncc2)c1 (stereo not drawn)	-16.1	-15.0%	-23.6%	1.9	2.3%	0.0%
COc1ccc(-c2nnc(SC(C(=O)c3c[nH]c4ccccc34)c3ccccc3)n2N)cc1OC (stereo not drawn)	7.2	8.28µM*	-14.8%	7.5	10.6%	?
Cc1cc(C(=O)NCC(c2ccco2)N(C)C)no1 (stereo not drawn)	-9.5	10.2%	20.6%	-2.2	-2.2%	9.28µM*
CC(=O)Nc1ccc(C(=O)CN2CCN(c3ccccc3)CC2)cc1	-7.8	-37.6%	-5.0%	3.4	2.4%	-10.9%
CCOC(=O)c1c(C)[nH]c(C(=O)OCc2ccc(C)cc2)c1C	.	.	-20.2%	.	.	.
Cc1cccc(C)c1NC(=O)CNC(=O)c1cncc(Br)c1	10.9	18.3%	-6.6%	-0.7	0.5%	44.3%
O=C(O)c1cn(Cc2ccccc2)nc1-c1cccnc1	8.6	3.2%	0.7%	4.4	1.0%	0.9%
O=c1c2ccccc2nc(-c2ccccc2)n1-c1ccccc1O	12.2	?	5.9%	1.0	1.8%	?
O=C(CN1CCOCC1)Nc1ccc(C2CCCCC2)cc1	53.3	85.3%	4.5%	38.9*	-12.6%	.
Cc1cc(S(=O)(=O)N(Cc2cccs2)Cc2ccccc2F)ccc1-n1cnnn1	-6.0	?	9.8%	8.9	2.7%	?
CC(=O)c1c(C)[nH]c(C(=O)CSc2ccc(F)cc2)c1C	97.8*	91.4%	-1.9%	49.4*	-0.2%	116.9%
SMILES	Shiga toxin inh	Pf growth 48h	AMA1 RON2 block	CHX counter	SARS PLpro yeast	Pf growth 96h
Cc1cccc(NC(=S)NNC(=S)NCc2ccccc2)c1	48.5	.	22.2%	44.3*	7.8%	1.6%
O=C(Nc1nccs1)c1sc2cc(Cl)ccc2c1Cl	63.1*	157.4%	5.0%	38.5*	-6.9%	i
CC12CC3(C)CC(C)(C1)CC(C(=O)NC(=S)N1CCCC1)(C2)C3	2.3	6.57µM*	43.4%	-4.8	3.0%	?
NS(=O)(=O)c1cccc(NC(=O)COC(=O)CSCc2ccccc2)c1	.	.	-0.2%	.	-0.7%	.
COc1ccc(C=O)c(-c2c(-c3ccccc3OC)sc3ccccc23)c1	.	.	-15.7%	.	.	.
CO[C@@]12[C@@H]3N[C@@H]3CN1C1=C(C(=O)C(N)=C(C)C1=O)[C@@H]2COC(N)=O	.	.	-16.5%	.	.	.
O=C(Nc1nccs1)[C@@H]1CCCN1S(=O)(=O)c1ccc(Cl)cc1	.	.	17.6%	.	0.7%	.
Cc1cccc(NC(=S)NCc2cccn2C)c1	16.9	.	14.3%	8.7	-9.2%	11.7µM*
CCOc1ccccc1OCCCOc1ccc(C)cc1Br	70.1*	-22.2%	86.8%	40.9*	-32.8%	23.6%
N#Cc1ccccc1CSc1nnc(-c2ccncc2)o1	49.1*	70.2%	-10.9%	33.8*	1.4%	32.0%
CCOc1ccc(C(c2c(NC(=O)c3ccccc3)sc(C)c2C)N2CCN(C)CC2)cc1 (stereo not drawn)	31.2*	?	-3.1%	16.1	-4.7%	11.7µM*
CCOC(=O)c1ccc2c(c1)NCc1cccc(OC)c1O2	99.4*	151.0%	-5.2%	52.7*	-4.6%	246.5%
O=C(Cc1ccc(Cl)cc1)Nc1ccc(NC(=O)c2cccs2)cc1	-3.9	2.0%	-2.4%	-5.2	-0.5%	?
Nc1nc(=S)c2ncn(C3CCCC3)c2[nH]1	-6.4	?	91.0%	-1.5	4.9%	?
Oc1ccc(-c2csc(Nc3ccccn3)n2)c(O)c1	130.6*	260.7%	132.5%	34.0*	-16.1%	22.1%
COc1ccc(-c2csc(Nc3ccc(S(N)(=O)=O)cc3)n2)cc1OC	-11.0	?	-10.6%	-5.7	-2.4%	?
COc1ccc(-c2nnc(SCC#CCO)o2)cc1OC	11.8	5.7%	31.2%	-1.7	1.2%	11.2%
COC(=O)CCCC(=O)N1CCC(n2nccc2NC(=O)CCOc2ccccc2)CC1	34.2	23.7%	21.3%	21.4*	0.1%	?
O=C(OCc1nc2ccccc2s1)[C@@H]1CCCN1S(=O)(=O)c1ccccc1F	48.9	32.3%	.	25.8*	-25.3%	.
COc1ccc(C(=O)N/N=C(\C)Cn2nc([N+](=O)[O-])cc2C)cc1	58.4*	4.8%	19.8%	15.7	-8.5%	-21.3%
CC1C/C(=N/NC(=O)c2ccc(CSc3nc4ccccc4[nH]3)cc2)CC(C)(C)C1 (stereo not drawn)	16.7	9.0%	32.9%	5.7	6.3%	?
Cc1ccccc1CNC(=O)c1csc([C@@H]2O[C@H](CO)[C@@H](O)[C@H]2O)n1	.	.	0.0%	.	.	.
CCCc1nc2oc3c(NCCOCCO)ncnc3c2c2c1COC(C)(C)C2	-12.9	-1.2%	-4.8%	3.1	6.0%	3.7µM*
Cn1nc2c3ccccc3n(Cc3ccccc3)c2nc1=S	121.3*	14.9%	23.0%	41.1*	0.8%	-23.4%
c1ccc(-c2nc(NC3CC3)nc(-n3ccnc3)n2)cc1	12.5	13.1µM*	3.3%	1.1	-7.9%	-2.5%
COc1ccccc1CNC(=O)c1n[nH]c2ccccc12	45.7*	-2.5%	12.4%	28.8*	-1.5%	51.7%
COc1ccc(C(=O)Nc2ccc3oc(-c4cccc(Cl)c4)cc(=O)c3c2O)cc1	2.2	?	-10.2%	6.3	1.7%	?

Screens: PubChem, National Center for Advancing Translational Sciences (NCATS)
